SMILES strings stand for the structures. Inconclusive results are not listed. A call without a number means that no potency is given here. Activity calls are given as the source filed them. Calls follow the shape of the dose curve; as a rule, active = well fitted cell-killing curve with a large enough effect; inconclusive = small, poorly fitted or top-dose-only effect, or effect the other way; inactive = flat fitted curve, though single readings scatter.
Potency is read from the fitted curve at half-maximal effect.

The assay concerns PA-1. As to the kind of experiment: Primary qHTS to identify gynecologic anti-cancer compounds using libraries of approved drugs and bioactive compounds (AID 1345084). Also: nearly all actives have a fitted effect of over 55% in size. The following applies: Gynecologic cancer cell panel viability, ATPlite luminescence, 48 h; series mostly up to 57.5 µM. The method, boiled down: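 Cell viability after 48 h drug treatment, ATPlite luminescence readout; five doses.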
Turning to `N[C@@]1(C(=O)O)CC[C@H]2[C@H](C(=O)O)[C@H]21`, the Potency result was “inactive”.
The same measure, in the same setting: to `C[C@@H]1O[C@@H](O[C@H]2[C@@H]3C=CO[C@@H](O[C@@H]4O[C@H](CO)[C@@H](O)[C@H](O)[C@H]4O)[C@@H]3[C@@]3(CO)O[C@@H]23)[C@H](OC(=O)/C=C/c2ccccc2)[C@H](O)[C@H]1O` belongs “inactive”.
In the case of `C=C1CN(Cc2ccc(C(=O)Nc3ccccc3N)cc2)C(=O)c2ccccc21`, the Potency is 2240 nM (active).
On the same count and under the same terms, the result for `COc1ccc(C(=O)n2c(C)c(Cc3cccc(O[C@@H](C)C(=O)O)c3)c3cc(OC(F)(F)F)ccc32)cc1` reads “inactive”.
Take `Cc1ccc([N+](=O)[O-])cc1S(=O)(=O)N(C)/N=C/c1cnc2ccc(Br)cn12`: the Potency was 199 nM (active).
Take `C[C@@H]1O[C@@H](O[C@@H]2[C@@H](O)[C@H](O[C@H]3CC[C@@]4(C)C(CC[C@]5(C)C4CC=C4[C@@H]6CC(C)(C)CC[C@]6(C(=O)O[C@@H]6O[C@H](CO)[C@@H](O)[C@H](O)[C@H]6O)CC[C@]45C)C3(C)C)O[C@H](C(=O)O)[C@H]2O)[C@H](O)[C@H](O)[C@H]1O` (stereo not given in full): the activity change, negative = cytotoxicity is 2.04% [at 11.6 µM] (inactive).
In the case of `CC1=CCC2C(C)(C)CCC[C@]2(C)[C@@]12CC[C@](C)(CC(=O)O)O2` (stereo not given in full), the Potency entry was “inactive”.
As for `CC1CCC2C(C)(C)[C@@H](O)CC[C@]2(C)C12Cc1c(O)cc3c(c1O2)CN(C(CCC(=O)O)C(=O)O)C3=O` (stereo not given in full), the Potency entry was “inactive”.
As for `Cc1cc(NC(=O)Nc2ccc(F)c(F)c2)n(-c2ccccc2)n1`, the Potency result is “inactive”.
On the same count and under the same terms, to `CC(/C=C/C1=CC2=CC(=O)C(C)(O)C(O)C2=CO1)=C\C(C)CCO` (stereo not given) belongs “inactive”.
Same read-out and setting: to `CO[C@H]1C[C@@H]2CC[C@@H](C)[C@@](O)(O2)C(=O)C(=O)N2CCCC[C@H]2C(=O)O[C@H]([C@H](C)C[C@@H]2CC[C@H](n3cnnn3)[C@H](OC)C2)CC(=O)[C@H](C)/C=C(\C)[C@@H](O)[C@@H](OC)C(=O)[C@H](C)C[C@H](C)/C=C/C=C/C=C/1C` belongs “inactive”; to `Cn1c(=O)cc(N2CCCC(N)C2)n(Cc2cc(F)ccc2C#N)c1=O` (stereo not given), “inactive”; to `CCN1CCN(Cc2ccc(NC(=O)c3ccc(C)c(/C=C/c4cnc5[nH]ccc5c4OC)c3)cc2C(F)(F)F)CC1`, 5620 nM (active).
Same read-out and setting: the result for `COc1c(Nc2ncc(Cl)c(N[C@H]3[C@@H](C(N)=O)[C@@H]4C=C[C@H]3C4)n2)ccc2c1CC[C@@H](N1CCOCC1)CC2` reads “inactive”.
For the molecule `CNC(=S)NS(=O)(=O)c1cc(CCNC(=O)c2cc(Cl)ccc2OC)ccc1OC`, the Potency entry is “inactive”.
Still for that read-out and setting: to `COc1ccc(CC2NCCc3c2[nH]c2ccc(C)cc32)cc1OC` (stereo not given) belongs “inactive”; to `O=C(/C=C/c1cccc(S(=O)(=O)Nc2ccccc2)c1)NO`, 1260 nM (active).
`Cc1cccc(C)c1-n1c(=O)c2cnc(Nc3ccc(N4CCN(C)CC4)cc3)nc2n2c3ccccc3nc12`: the Potency was 7940 nM (active).
On the same count and under the same terms, to `NC1CCC(Nc2cc(-c3cccc(NCc4cccc(F)c4)n3)c(Cl)cn2)CC1` (stereo not given) belongs 178 nM (active).
Consider `C[C@H](NC(c1cccc(C[P+](=O)O)c1)[C@H](C)O)c1ccc(Cl)c(Cl)c1` (stereo not given in full), for which the Potency entry is “inactive”.
The same measure, in the same setting: to `O=C(N/N=C/c1ccc(O)c(O)c1)c1cc2ccccc2cc1O` belongs “inactive”; to `CO[C@H]1C[C@@H]2CC[C@@H](C)[C@@](O)(O2)C(=O)C(=O)N2CCCC[C@H]2C(=O)O[C@H]([C@H](C)C[C@H]2CC[C@@H](OP(C)(C)=O)[C@H](OC)C2)CC(=O)[C@H](C)/C=C(\C)[C@@H](O)[C@@H](OC)C(=O)[C@H](C)C[C@H](C)/C=C/C=C/C=C/1C`, “inactive”; to `CC(C)=CCC/C(C)=C/CO[C@@H]1O[C@H](CO)[C@@H](O)[C@H](O)[C@H]1O`, “inactive”.
For `O=C(O)CCCCCC[C@H]1C(=O)NC(=O)N1CC[C@@H](O)C1CCCCC1`, the Potency entry is “inactive”.
Still for that read-out and setting: the result for `CCC(O)(C(=O)OCc1ccccc1NC(=O)CCC(=O)O)C(C)O` (stereo not given) reads “inactive”.
Regarding `COC(=O)C[C@H]1[C@]2(C)C3=C(C)[C@H](c4ccoc4)C[C@H]3O[C@@H]2[C@H](OC(C)=O)C2[C@](C)(C(=O)OC)C=CC(=O)[C@@]21C` (stereo not given in full), the Potency entry is “inactive”.
`C=C(C(=O)O)[C@H]1C[C@]2(C)[C@@H](O)CC[C@]23O[C@H]1C[C@@H]3C`: the Potency entry is “inactive”.
Turning to `COc1c(/C=C/C(C)(C)O)ccc2c1C(=O)OCc1cc(C)cc(O)c1O2`, the Potency result is “inactive”.
The same measure, in the same setting: the result for `Cc1cc(C)c(CNC(=O)c2cc(-c3ccc(CN4CCOCC4)cc3)cc3c2cnn3C2CCCC2)c(=O)[nH]1` reads “inactive”; that for `O=C(O)c1ccc(CN2CCC(CN[C@@H]3C[C@H]3c3ccccc3)CC2)cc1`, “inactive”.
